Experimental data as given in PubChem BioAssay (Tox21).
“And” between values parts separate entries of the source, which are not always exact repeats. Identical values can stand only once. Inconclusive results are not listed. The source holds several records for some structures; these can differ, active in one and inactive in another. The source made the active and inactive calls. Unless noted, calls come from the whole dose curve; as a rule, active = well fitted curve in the direction sought with a large enough effect in the repeat runs; inconclusive = weak or mixed curves; inactive = no such curve, though single readings can be large; an effect the other way counts as inactive or inconclusive.

How the values were obtained:
[1] = qHTS assay to identify small molecule antagonists of the estrogen related receptor (ERR) signaling pathway from Tox21 library - cell viability counter screen (AID 1224834); note: nearly all actives have a fitted effect of over 30% in size; note: potency is the fitted concentration of half-maximal effect
Summary of the method: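 Viability readout (CellTiter-Fluor fluorescence, 30 min at 37 C) multiplexed with the ERR assay; cells treated 17.5 h at 37 C with compounds delivered in DMSO.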

[2] = molecular target: Luciferin 4-monooxygenase (Photinus pyralis) (UniProt P08659); assay: qHTS assay to identify small molecule inhibitors of firefly luciferase (AID 1224835); note: nearly all actives have a fitted effect of over 25% in size; note: potency is the fitted concentration of half-maximal effect
Summary of the method: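 Inhibition of purified Photinus luciferase is measured by luminescence. Substrate levels (D-luciferin, ATP) sit at their KM values. Each compound is tested in a concentration series.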

[3] = qHTS assay to identify small molecule agonists of the constitutive androstane receptor (CAR) signaling pathway - cell viability counter screen (AID 1224836); note: nearly all actives have a fitted effect of over 45% in size
Summary of the method: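 Double-stable HepG2 hepatoma cells (hCAR plus CYP2B6-2.2kb) are treated for 23 h at 37 C with test compounds in 15-point concentration series. PK11195 at 0.75 uM final is co-added. Cell viability is quantified by CellTiter-Fluor.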

[4] = qHTS assay to identify small molecule antagonists of the constitutive androstane receptor (CAR) signaling pathway - cell viability counter screen (AID 1224837); note: nearly all actives have a fitted effect of over 45% in size
Summary of the method: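 Fluorescence from CellTiter-Fluor served as the viability signal. Human hepatoma HepG2 cells stably bearing hCAR and CYP2B6-2.2kb received compound plus CITCO (50 nM final) for 23 hr.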

[5] = molecular target: Nuclear receptor subfamily 1 group I member 3 (Homo sapiens) (UniProt Q14994); assay: qHTS assay to identify small molecule antagonists of the constitutive androstane receptor (CAR) signaling pathway (AID 1224838);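 note: HepG2 cells stably expressing hCAR with CYP2B6 luciferase reporter stimulated by CITCO; nearly all actives have a fitted effect of over 40% in size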
Summary of the method: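 Quantitative HTS in double-stable HepG2-CYP2B6-hCAR cells. After 4 h plating, cells get compound (15 concentrations) and CITCO at 50 nM final, incubate 24 h at 37 C, then ONE-Glo luminescence is read.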

[6] = molecular target: Nuclear receptor subfamily 1 group I member 3 (Homo sapiens) (UniProt Q14994); assay: qHTS assay to identify small molecule agonists of the constitutive androstane receptor (CAR) signaling pathway (AID 1224839); note: nearly all actives have a fitted effect of over 15% in size; note: potency is the fitted concentration of half-maximal effect;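 for activation: HepG2 cells stably carrying human CAR and a CYP2B6 luciferase reporter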
Summary of the method: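 Readout: firefly luciferase luminescence via ONE-Glo. System: HepG2 double-stable for hCAR and CYP2B6-2.2kb. Conditions: 15-point compound titration, PK11195 at 0.75 uM final, 24 h incubation.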

[7] = qHTS assay to identify small molecule antagonists of the estrogen related receptor signaling pathway with the pleiotropic PPARgamma coactivator (PGC) from Tox21 10K library - cell viability counter screen (AID 1224840; active = well fitted cell-killing curve with a large enough effect in the repeat runs, not every such curve was filed as active; note: nearly all actives have a fitted effect of over 40% in size)
Summary of the method: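 Compounds in DMSO, alongside positive and negative controls, were pinned onto PGC/ERR cells (2,000 per well). Exposure lasted 17.5 hours at 37 C, followed by a 30-minute CellTiter-Fluor incubation and fluorescence reading.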

[8] = molecular target: Thyrotropin receptor (Homo sapiens) (UniProt P16473); assay: qHTS assay to identify small molecule agonists of the thyroid stimulating hormone receptor (TSHR) signaling pathway (AID 1224843; calls by dose curve; note: nearly all actives have a fitted effect of over 45% in size; note: potency is the fitted concentration of half-maximal effect)
Summary of the method: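 HEK293 cells stably bearing the thyrotropin receptor were plated at 800 cells/well and challenged with compound (30 min, RT). Accumulated cAMP was quantified via cAMP-d2 competing for cryptate-tagged antibody.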

[9] = qHTS assay to identify small molecule agonists of the hypoxia (HIF-1) signaling pathway - cell viability counter screen (AID 1224844; calls by dose curve; note: nearly all actives have a fitted effect of over 50% in size)
Summary of the method: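 Luminescent ATP content (CellTiter-Glo, 30 min, room temperature) served as the viability measure in HRE-bla ME-180 cells exposed to compounds for 17 hrs in low-serum medium (0.5% dialyzed FBS).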

[10] = qHTS assay to identify small molecule agonists of H2AX (AID 1224845; active = well fitted activation curve with a large enough effect in the signal ratio in the repeat runs, not every such curve was filed as active; the % refers to the signal ratio)
Summary of the method: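 Phospho-H2AX Ser139 measured by HTRF (ex 320 nm; em 665 and 620 nm) after 24 hr antibody incubation. Compounds, 15 concentrations, 0.76% DMSO, were applied to CHO-K1 cells for 3hr at 37C before lysis.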

[11] = qHTS assay to identify small molecule agonists of the hypoxia (HIF-1) signaling pathway (AID 1224846; active = well fitted activation curve with a large enough effect in the signal ratio in the repeat runs, not every such curve was filed as active; the % refers to the signal ratio)
Summary of the method: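 Measured by blue/green FRET after loading CCF4-AM: beta-lactamase expressed from a hypoxia response element in ME-180 cells. Test agents were delivered in DMSO and left 17 hrs; cells had been plated 5 hrs earlier in low-serum (0.5% dialyzed FBS) medium.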

[12] = qHTS assay to identify small molecule agonists of H2AX - cell viability counter screen (AID 1224847; calls by dose curve; note: nearly all actives have a fitted effect of over 30% in size; note: potency is the fitted concentration of half-maximal effect)
Summary of the method: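 For this counter screen, overnight-attached CHO-K1 cells received test compounds (15 concentrations, 0.76% DMSO final); 3 hr later at 37C, CellTiter-Glo reagent was added and luminescence recorded after 30 min at room temperature.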

[13] = qHTS RealTime-Glo MT Cell Viability Assay in HepG2 cells - 24 hour (AID 1224867); note: nearly all actives have a fitted effect of over 50% in size
Summary of the method: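 Luminescence read-out: viable HepG2 cells reduce a prosubstrate to a NanoLuc substrate, giving a signal proportional to live cell number. Reads taken at 0, 8, 16, 24, 32 and 40 h of compound exposure at 37 C.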

[14] = qHTS RealTime-Glo MT Cell Viability Assay in HEK293 cells - 32 hour (AID 1224868); note: nearly all actives have a fitted effect of over 50% in size; note: potency is the fitted concentration of half-maximal effect
Summary of the method: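 Nonlytic real-time viability readout: viable cells convert prosubstrate to NanoLuc substrate, giving luminescence proportional to live cell number. HEK293, 600 cells/well, compound added after 5 h, continuous culture at 37 C.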

[15] = A CellTox Green Cytotoxicity Assay to monitor cytotoxicity in HEK293 cells - 0 hour (AID 1224869); note: nearly all actives have a fitted effect of over 50% in size
Summary of the method: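 Each value comes from one timepoint of a single continuous run in which HEK293 cells with CellTox Green were exposed to compound for up to 40 h at 37 C, dye fluorescence rising with cell death.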

[16] = qHTS RealTime-Glo MT Cell Viability Assay in HepG2 cells - 40 hour (AID 1224870); note: nearly all actives have a fitted effect of over 50% in size
Summary of the method: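 Real-time viability: cells seeded at 600 per well together with NanoLuc and cell-permeant prosubstrate, compounds added after 5 h incubation. Luminescence tracked at 0, 8, 16, 24, 32 and 40 h of exposure.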

[17] = qHTS assay to identify small molecule antagonists of the estrogen related receptor signaling pathway with the pleiotropic PPARgamma coactivator (PGC) from Tox21 10K library (AID 1224841; call rule not given here)
Summary of the method: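 Compound exposure ran 18 hours at 37 C in PGC/ERR cells (2,000/well) that had first rested 6 hours in a 37 C/5% CO2 incubator. Luciferase activity was then detected with One-Glo after a 30-minute room-temperature step.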

[18] = qHTS assay to identify small molecule agonists of the estrogen related receptor signaling pathway with the pleiotropic PPARgamma coactivator (PGC) from Tox21 10K library (AID 1224842); note: nearly all actives have a fitted effect of over 15% in size
Summary of the method: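 Luminescence from One-Glo (30 min, room temperature) measured after PGC/ERR cells had 18 h at 37 C with pinned compound (23 nL in DMSO). Cells had been seeded at 2,000 per well and pre-incubated 6 h.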

[19] = qHTS assay to identify small molecule antagonists of the estrogen related receptor (ERR) signaling pathway from Tox21 library (AID 1224848); note: nearly all actives have a fitted effect of over 50% in size
Summary of the method: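 Reading was by luminescence 30 min after ONE-Glo addition. Before that, ERR cells at 2,000 per well had rested 6 h at 37 C/5% CO2 and then received pin-tooled compounds in DMSO for 18 h at 37 C.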

[20] = qHTS assay to identify small molecule agonists of the estrogen related receptor (ERR) signaling pathway from Tox21 library (AID 1224849; calls by dose curve; note: nearly all actives have a fitted effect of over 15% in size); conditions: ERR reporter cell line, ONE-Glo luciferase, 18 h; at 92.4 µM (top of the series)
Summary of the method: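 We plated ERR reporter cells, waited 6 h, added compounds in DMSO by pin tool and incubated them 18 h at 37 C. ONE-Glo was then added and luminescence read after 30 min.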
% is set by controls: 0 for no effect and ±100 for the full control effect.

Chain of Luciferin 4-monooxygenase (Photinus pyralis) (P08659 whole entry, looked up): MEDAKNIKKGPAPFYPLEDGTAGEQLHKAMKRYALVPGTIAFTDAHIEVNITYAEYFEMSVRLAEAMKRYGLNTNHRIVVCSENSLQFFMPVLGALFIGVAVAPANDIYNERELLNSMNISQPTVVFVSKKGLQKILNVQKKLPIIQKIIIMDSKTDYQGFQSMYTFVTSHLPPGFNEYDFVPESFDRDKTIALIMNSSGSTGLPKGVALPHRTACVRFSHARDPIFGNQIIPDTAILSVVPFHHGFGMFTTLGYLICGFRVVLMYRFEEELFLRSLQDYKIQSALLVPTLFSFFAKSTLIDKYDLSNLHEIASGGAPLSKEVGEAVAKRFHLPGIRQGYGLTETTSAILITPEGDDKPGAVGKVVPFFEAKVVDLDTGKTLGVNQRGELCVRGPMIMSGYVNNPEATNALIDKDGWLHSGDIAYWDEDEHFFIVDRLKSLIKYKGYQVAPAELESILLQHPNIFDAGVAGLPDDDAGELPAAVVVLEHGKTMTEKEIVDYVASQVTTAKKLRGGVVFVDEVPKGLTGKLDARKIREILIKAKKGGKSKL
Chain of Thyrotropin receptor (Homo sapiens) (P16473 whole entry, looked up): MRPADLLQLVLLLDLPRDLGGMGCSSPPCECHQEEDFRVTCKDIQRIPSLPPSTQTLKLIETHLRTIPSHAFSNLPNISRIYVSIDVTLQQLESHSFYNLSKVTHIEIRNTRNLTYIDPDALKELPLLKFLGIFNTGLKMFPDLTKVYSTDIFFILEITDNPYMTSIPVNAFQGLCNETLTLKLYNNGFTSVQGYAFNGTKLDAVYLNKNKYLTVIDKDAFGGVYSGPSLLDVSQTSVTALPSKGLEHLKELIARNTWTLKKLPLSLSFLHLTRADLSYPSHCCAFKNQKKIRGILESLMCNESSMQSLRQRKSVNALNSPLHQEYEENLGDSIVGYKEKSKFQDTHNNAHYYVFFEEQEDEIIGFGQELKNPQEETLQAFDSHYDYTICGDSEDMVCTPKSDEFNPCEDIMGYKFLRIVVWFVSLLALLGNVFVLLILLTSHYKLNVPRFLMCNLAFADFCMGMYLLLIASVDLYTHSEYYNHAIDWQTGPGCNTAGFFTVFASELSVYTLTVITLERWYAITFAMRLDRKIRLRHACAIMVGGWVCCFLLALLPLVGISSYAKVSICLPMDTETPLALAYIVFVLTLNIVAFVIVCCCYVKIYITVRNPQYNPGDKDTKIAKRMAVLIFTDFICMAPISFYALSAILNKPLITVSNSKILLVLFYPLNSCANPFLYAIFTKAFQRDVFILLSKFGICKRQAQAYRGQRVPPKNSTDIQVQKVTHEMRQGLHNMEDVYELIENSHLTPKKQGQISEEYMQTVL
Chain of Nuclear receptor subfamily 1 group I member 3 (Homo sapiens) (Q14994 whole entry, looked up): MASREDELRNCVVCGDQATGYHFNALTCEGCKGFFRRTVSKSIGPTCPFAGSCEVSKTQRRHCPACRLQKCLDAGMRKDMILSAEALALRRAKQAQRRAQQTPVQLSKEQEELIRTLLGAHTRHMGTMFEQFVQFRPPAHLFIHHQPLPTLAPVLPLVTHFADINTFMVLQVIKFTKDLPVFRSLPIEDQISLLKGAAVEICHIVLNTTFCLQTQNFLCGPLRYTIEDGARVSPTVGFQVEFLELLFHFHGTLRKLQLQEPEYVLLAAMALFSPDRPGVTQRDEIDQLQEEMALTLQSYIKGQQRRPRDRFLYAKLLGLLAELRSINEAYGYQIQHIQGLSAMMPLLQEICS

CCN1CCCC1=O
inactive: Potency [1] | Potency [2] | Potency [3] | Potency [4] | Potency [5] | Potency [6] | Potency [7] | Potency [8] | Potency [9] | Potency [10] | outcome [11] | Potency [12] | outcome [13] | Potency [14] | Potency [15] | outcome [16]

C#C[C@]1(O)CC[C@H]2[C@@H]3CCC4=CC(=O)CC[C@@H]4[C@H]3CC[C@@]21CC
inactive and 89.8 µM (active): Potency [12]
inactive: Potency [2] | Potency [3] | Potency [4] | Potency [7] | Potency [8] | Potency [9] | Potency [10] | outcome [11] | outcome [13] | outcome [16]
43.6 µM (active) and inactive: Potency [14]
inactive and 54.5 µM (active): Potency [1]

CCCCOCCOCCOC(C)=O
inactive: Potency [1] | Potency [2] | Potency [3] | Potency [5] | Potency [6] | Potency [7] | Potency [17] | Potency [18] | Potency [9] | Potency [10] | outcome [11] | Potency [12] | Potency [19] | outcome [13] | Potency [14] | Potency [15] | outcome [16]

CC(O)COc1ccccc1 (configuration not stated)
inactive: Potency [1] | Potency [2] | Potency [3] | Potency [4] | Potency [5] | Potency [6] | Potency [7] | Potency [8] | Potency [9] | Potency [10] | outcome [11] | Potency [12] | outcome [13] | Potency [14] | outcome [16]

O=c1c(-c2ccc(O)cc2)coc2cc(O)cc(O)c12
active: Potency [2] 13.9 µM and 11.2 µM and 9.77 µM | Potency [6] 15.1 µM and 9.69 µM and 13.3 µM | Potency [14] 24.5 µM
inactive: Potency [1] | Potency [3] | Potency [4] | Potency [5] | Potency [7] | Potency [8] | Potency [9] | outcome [11] | Potency [12] | outcome [13] | outcome [16]

C1CNCCN1
inactive: Potency [1] | Potency [2] | Potency [3] | Potency [4] | Potency [5] | Potency [6] | Potency [7] | Potency [8] | Potency [9] | Potency [10] | outcome [11] | Potency [12] | outcome [13] | Potency [14] | Potency [15] | outcome [16]

CC(=O)OC/C=C(C)/C=C/C=C(C)/C=C/C1=C(C)CCCC1(C)C
inactive: Potency [1] | Potency [2] | Potency [3] | Potency [4] | Potency [5] | Potency [6] | Potency [7] | Potency [8] | Potency [9] | Potency [10] | outcome [11] | Potency [12] | outcome [13] | Potency [14] | Potency [15] | outcome [16]

c1ccc2[nH]c(-c3cscn3)nc2c1
active: Potency [2] 28.4 µM and 35.6 µM and 17.4 µM | Potency [6] 13.8 µM and 6.11 µM and 7.5 µM
inactive: Potency [1] | Potency [3] | Potency [4] | Potency [5] | Potency [7] | Potency [8] | Potency [9] | Potency [10] | outcome [11] | Potency [12] | outcome [13] | Potency [14] | Potency [15] | outcome [16]

Cc1cccc(C)c1O
inactive: Potency [1] | Potency [2] | Potency [3] | Potency [4] | Potency [5] | Potency [6] | Potency [7] | Potency [17] | Potency [18] | Potency [9] | Potency [10] | outcome [11] | Potency [12] | Potency [19] | activity change, positive = activation [20] 7.32% and 4.77% | outcome [13] | Potency [14] | outcome [16]

OCCCc1ccccc1
inactive: Potency [1] | Potency [2] | Potency [3] | Potency [5] | Potency [6] | Potency [7] | Potency [17] | Potency [18] | Potency [8] | Potency [9] | Potency [10] | outcome [11] | Potency [12] | Potency [19] | outcome [13] | Potency [14] | Potency [15] | outcome [16]

CC(C)(C)NCC(O)c1ccc(O)c(CO)c1 (configuration not stated)
inactive: Potency [1] | Potency [2] | Potency [3] | Potency [4] | Potency [5] | Potency [6] | Potency [7] | Potency [9] | Potency [10] | outcome [11] | Potency [12] | outcome [13] | Potency [14] | outcome [16]
active: Potency [8] 60.7 nM and 37.6 nM

CCCCNC(=O)NS(=O)(=O)c1ccc(N)cc1
inactive: Potency [1] | Potency [2] | Potency [3] | Potency [5] | Potency [6] | Potency [7] | Potency [17] | Potency [18] | Potency [8] | Potency [9] | Potency [10] | outcome [11] | Potency [12] | Potency [19] | outcome [13] | Potency [14] | outcome [16]

Cn1cnc2c1c(=O)[nH]c(=O)n2C
inactive: Potency [1] | Potency [2] | Potency [3] | Potency [4] | Potency [5] | Potency [7] | Potency [8] | Potency [9] | Potency [10] | Potency [12] | outcome [13] | Potency [14] | Potency [15] | outcome [16]

CCCCCCCC(=O)OCC(O)CO (configuration not stated)
inactive: Potency [1] | Potency [2] | Potency [3] | Potency [5] | Potency [6] | Potency [7] | Potency [17] | Potency [18] | Potency [8] | Potency [9] | Potency [10] | outcome [11] | Potency [12] | Potency [19] | outcome [13] | Potency [14] | Potency [15] | outcome [16]

COC(=O)c1ccc(O)cc1
inactive: Potency [1] | Potency [2] | Potency [4] | Potency [7] | Potency [8] | Potency [9] | Potency [10] | outcome [11] | Potency [12] | Potency [15]

COc1ccccc1O
inactive: Potency [1] | Potency [2] | Potency [4] | Potency [5] | Potency [6] | Potency [7] | Potency [8] | Potency [9] | Potency [10] | outcome [11] | Potency [12] | outcome [13] | Potency [14] | outcome [16]
